Results on 14 molecules are retold here after PubChem BioAssay (NCATS).

Inconclusive results are not listed. Activity calls are given as the source filed them. Unless noted, calls come from the whole dose curve; as a rule, active = well fitted curve in the direction sought with a large enough effect; inconclusive = small, poorly fitted or top-dose-only effect, or another doubt; inactive = no such curve, though single readings can be large; an effect the other way counts as inactive or inconclusive. Some results are limits rather than exact numbers.

Assay [1] is described as follows: Primary qHTS for small molecule stabilizers of the endoplasmic reticulum resident proteome: Secreted ER Calcium Modulated Protein (SERCaMP) assay (AID 1508630). Note: % is set by controls: 0 for no effect and ±100 for the full control effect. A digest of the protocol:
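The SH-SY5Y reporter protocol was run at 3 concentrations up to 38.3 uM (primary) or 11 concentrations (follow-up): 16 h compound, 100 nM thapsigargin for 4 h, then extracellular luciferase luminescence.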
(In general: In qHTS, concentration-response curves come from the screen itself.)

In assay [2] the target is Lysosomal acid glucosylceramidase (Homo sapiens) (UniProt P04062). Briefly: Glucocerebrosidase-p2 (AID 348; in the data active = potency below about 10 µM; note: potency is the fitted concentration of half-maximal effect). The settings on record: purified GBA, blue fluorogenic substrate, 40 min. Put shortly: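 Normal human glucocerebrosidase (0.2 nM) with blue fluorogenic substrate (80 uM final) in citrate/phosphate pH 5.9 with 10mM sodium taurocholate, 0.01% tween-20; 40 min RT, NaOH/glycine stop; fluorescence Ex 365/Em 440; AC50 from a titration from 0.6 nM upwards.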
Lysosomal acid glucosylceramidase (Homo sapiens), sequence (P04062 whole entry, looked up): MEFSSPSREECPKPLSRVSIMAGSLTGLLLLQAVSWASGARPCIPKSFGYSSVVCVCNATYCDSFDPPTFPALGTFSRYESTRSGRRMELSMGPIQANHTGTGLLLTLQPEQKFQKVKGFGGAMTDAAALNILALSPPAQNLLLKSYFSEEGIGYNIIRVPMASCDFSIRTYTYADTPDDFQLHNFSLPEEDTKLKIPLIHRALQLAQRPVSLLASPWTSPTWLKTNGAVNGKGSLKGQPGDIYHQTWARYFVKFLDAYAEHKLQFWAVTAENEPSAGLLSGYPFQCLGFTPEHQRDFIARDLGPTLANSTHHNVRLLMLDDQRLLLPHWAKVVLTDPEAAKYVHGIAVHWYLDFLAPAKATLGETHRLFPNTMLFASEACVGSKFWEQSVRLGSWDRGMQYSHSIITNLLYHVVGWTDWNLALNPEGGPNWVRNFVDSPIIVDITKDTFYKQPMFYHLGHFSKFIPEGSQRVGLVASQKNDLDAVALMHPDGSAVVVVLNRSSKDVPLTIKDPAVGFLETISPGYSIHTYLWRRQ

Assay [3] in a line: AP1 Signaling Pathway (AID 357; active = well fitted curve in either direction with a large enough effect, not every such curve was filed as active;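 note: ME-180 reporter cells stimulated with EGF at its EC50 level; % is set by controls: 0 for no effect and ±100 for the full control effect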). The note with it: ME-180 AP-1-bla reporter, EGF-induced, beta-lactamase ratio, 5 h; at 7.69 µM (top of the series) unless noted. A digest of the protocol:
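Modulation of EGF-driven AP-1 transcription was assessed with a beta-lactamase reporter in ME-180 cells. Compound and EC50 EGF were co-incubated 5 hours at 37 °C before 2.5-hour CCF4 loading at room temperature and dual-emission reading.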

The target in assay [4] is Cytochrome P450 1A2 (Homo sapiens) (UniProt P05177). Kind of assay: p450-cyp1a2 (AID 410; calls by dose curve; note: potency is the fitted concentration of half-maximal effect;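 for activity change, negative = inhibition: -100% = full effect of reference inhibitor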). Put shortly:
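O-Demethylation of luciferin 6' methyl ether by human CYP1A2 is monitored as luciferase luminescence. Substrate sits at Km (100uM); enzyme is 20nM. Values are scaled to 57 uM furafylline as maximal inhibition.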

Assay [5] can be described thus: NFAT Signaling Pathway (AID 444; active = well fitted curve in either direction with a large enough effect, not every such curve was filed as active;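 note: carbachol stimulus at about its EC50 of 1 µM final; % is set by controls: 0 for no effect and ±100 for the full control effect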). The settings on record: Jurkat NFAT-bla M1, carbachol, beta-lactamase ratio, 5 h; at 7.69 µM (top of the series) unless noted. A digest of the protocol:
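Jurkat cells with NFAT-driven β-lactamase reporter and co-expressed M1 receptor, stimulated with carbachol (final 1 uM, ~EC50), compound titration, 5 h at 37 °C. CCF4 loaded 1 h at RT; 460/530 nm ratio gave %activity and AC50.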

Assay [6] is described as follows: Stat Signaling Pathway (AID 446; active = well fitted curve in either direction with a large enough effect, not every such curve was filed as active;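 note: ME-180 cervical cancer cells given 40 pM IL-6 alongside compound; SIE-controlled beta-lactamase reporter measured as 460/530 nm FRET emission ratio; % is set by controls: 0 for no effect and ±100 for the full control effect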). The note with it: ME-180 (cervical carcinoma) SIE beta-lactamase reporter, IL-6 stimulated, 5 h; at 7.69 µM (top of the series) unless noted. A digest of the protocol:
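Compound effects on IL-6-induced STAT reporter activity were measured in ME-180 cells. After overnight culture, cells were co-treated with 40 pM IL-6 for 5 hrs before beta-lactamase substrate loading at room temperature.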

Assay [7] has as its target Glucocorticoid receptor (Homo sapiens) (UniProt P04150). Briefly: GR-GFP Redistribution (AID 450;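 active = compounds whose dose series gives a full or clear partial fitted curve of increased nuclear translocation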; note: potency is the fitted concentration of half-maximal effect). The settings on record: U2OS GR-GFP nuclear translocation, laser cytometry, 2 h.
For assay [8] the target is unchanged. Briefly: GR-EFC Redistribution (AID 451; calls by dose curve; note: potency is the fitted concentration of half-maximal effect). The note with it: CHO-K1 GR-EFC translocation, beta-gal luminescence, 2 h. A digest of the protocol: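 CHO-K1 cells expressing nuclear EA and GR-ED fragments of b-gal; compounds titrated up to 46 uM final, 2 h at 37 C. GR nuclear translocation read as complemented b-gal luminescence after 1 h RT detection.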
The target in assay [9] is Mitogen-activated protein kinase 10 (Mus musculus) (UniProt Q61831). Briefly: JNK3 AlphaScreen Assay (AID 530; active = well fitted curve in either direction with a large enough effect, not every such curve was filed as active). A digest of the protocol:
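Activity was read by AlphaScreen after JNK3-containing HepG2 lysate (cytokine pre-activated) phosphorylated biotinylated GST-cJun with 10 uM ATP at room temperature. Phospho-Ser73 cJun antibody with Protein-A acceptor beads provided detection.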
A general note: Bead proximity is the source of the signal in Alpha formats.

Assay [10] deals with 3',5'-cyclic-AMP phosphodiesterase 4B (Homo sapiens) (UniProt Q07343). Briefly: qHTS Assay for Inhibitors of PDE-IV (AID 607; active = well fitted activation curve with a large enough effect in the main read-out, with a control signal flat, not every such curve was filed as active; note: % of control where 0% means no effect). Put shortly: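 ACTOne HEK293 cells carry a modified cAMP-gated CNG channel and express endogenous PDE4; plated 1000 cells/well, compounds up to 22.9 uM final. Membrane-potential dye fluorescence (ex 535/em 590) was read; parental cells received 10 uM forskolin + 100 uM RO 20-1724.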

In assay [11] the target is Cytochrome P450 3A4 (Homo sapiens) (UniProt P08684). Kind of assay: qHTS Assay for Activators of Cytochrome P450 3A4 (AID 885). Note: nearly all actives have a fitted effect of over 65% in size. Put shortly: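 CYP3A4 activity: Luciferin-PPXE O-dealkylation, 25uM substrate, 200mM KPO4, RT throughout. Read-out is luciferase luminescence; higher values reflect activation.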
Cytochrome P450 3A4 (Homo sapiens), sequence (P08684 whole entry, looked up): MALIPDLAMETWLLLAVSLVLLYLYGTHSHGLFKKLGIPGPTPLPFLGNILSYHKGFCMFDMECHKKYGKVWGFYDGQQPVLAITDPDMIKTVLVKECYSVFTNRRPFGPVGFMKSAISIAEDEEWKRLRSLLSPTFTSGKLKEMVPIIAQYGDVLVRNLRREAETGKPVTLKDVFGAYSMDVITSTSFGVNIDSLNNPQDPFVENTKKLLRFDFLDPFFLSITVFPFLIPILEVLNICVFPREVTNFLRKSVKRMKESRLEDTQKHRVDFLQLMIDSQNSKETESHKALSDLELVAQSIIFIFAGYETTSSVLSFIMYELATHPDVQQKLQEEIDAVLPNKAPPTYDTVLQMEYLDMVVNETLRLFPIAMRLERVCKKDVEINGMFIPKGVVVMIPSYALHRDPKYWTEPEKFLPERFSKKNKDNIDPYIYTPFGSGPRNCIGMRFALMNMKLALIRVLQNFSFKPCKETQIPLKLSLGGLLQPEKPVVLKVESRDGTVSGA
Assay [12] is described as follows: qHTS Assay for Lipid Storage Modulators (AID 1519; calls by dose curve). The settings on record: Drosophila S3 cells, BODIPY lipid droplet/cell ratio, laser cytometry, cells loaded with oleic acid; for activity change, negative = inhibition: at 57.5 µM (top of the series). A digest of the protocol:
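Cells seeded at 5,000 per well were treated with compounds over a concentration series and loaded with oleic acid (400 uM, as added). Lipid droplet fluorescence (488 nm excitation, 500-530 nm channel) was read by laser-scanning cytometry and normalized to 20 uM Triacsin C.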

The target of assay [13] is Dual specificity protein kinase CLK4 (Homo sapiens) (UniProt Q9HAZ1). Kind of assay: qHTS Assay for Inhibitors of CDC-like Kinase 4 (Kinase-Glo Assay) (AID 1770). Note: % is set by controls: 0 for no effect and ±100 for the full control effect; nearly all actives have a fitted effect of over 65% in size. A digest of the protocol:
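Inhibition was judged from remaining ATP, measured by Ultra-Glo luciferase bioluminescence after Clk4 (25 nM) had acted on RS peptide at 1 uM ATP for 4.5 hours, room temperature.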

For assay [14] the target is unchanged. Briefly: qHTS Assay for Inhibitors of CDC-like Kinase 4 (ADP-Glo Assay) (AID 1771). Note: % is set by controls: 0 for no effect and ±100 for the full control effect; nearly all actives have a fitted effect of over 70% in size. A digest of the protocol:
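Compounds are pin-transferred onto substrate mix (100 uM RS peptide, 1 uM ATP), then 25 nM Clk4 is added. After 1 hr at room temperature, ADP-Glo reagent runs 45 min, detection reagent 30 min, then luminescence is read.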

The target is the same in assay [15]. Briefly: qHTS Assay for Inhibitors of CDC-like Kinase 4 (ADP-FP Assay) (AID 1795).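 Note: recombinant human CLK4 phosphorylating RS repeat peptide at 1 µM ATP; % is set by controls: 0 for no effect and ±100 for the full control effect; nearly all actives have a fitted effect of over 60% in size.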 A digest of the protocol:
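Inhibition of ADP formation by 6.25 nM Clk4 is measured using 1 uM ATP and 100 uM RS repeat peptide over one hour. Produced ADP displaces a fluorescent tracer from antibody, lowering polarization.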

Assay [16] addresses Rap guanine nucleotide exchange factor 3 (Homo sapiens) (UniProt O95398). Kind of assay: Confirmatory qHTS for antagonist of cAMP-regulated guanine nucleotide exchange factor 3 (EPAC1) (AID 1645880).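 Note: plate controls were DMSO only for no effect and full effect of the ATA control for full effect; nearly all actives have a fitted effect of over 55% in size.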 Put shortly: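 Released BODIPY-GDP fluoresces less than Rap1-bound BODIPY-GDP; the signal is followed at 480/540 nm at 5-min intervals over 30 min, after 5 min at room temperature. Reactions contain 100 nM EPAC1, 250 nM RAP1B-BODIPY-GDP and 50 uM GDP; results are normalized to ATA and DMSO.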

Assay [17] addresses Rap guanine nucleotide exchange factor 4 (Homo sapiens) (UniProt Q8WZA2). Kind of assay: Confirmatory qHTS for antagonist of cAMP-regulated guanine nucleotide exchange factor 4 (EPAC2) (AID 1645885). Note: nearly all actives have a fitted effect of over 25% in size. Note: potency is the fitted concentration of half-maximal effect.
Assay [18] concerns the target Rap guanine nucleotide exchange factor 3 (Homo sapiens) (UniProt O95398). Briefly: Confirmatory qHTS for agonist of cAMP-regulated guanine nucleotide exchange factor 3 (EPAC1) (AID 1645881).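 Note: EPAC1 catalysed release of BODIPY-GDP from Rap1B seen as fluorescence loss; nearly all actives have a fitted effect of over 75% in size.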
[19] abbreviates: measured here: cell count channel max response.
Setting [20] is: measured here: lipid channel max response.

Rap guanine nucleotide exchange factor 3 (Homo sapiens), sequence (O95398 whole entry, looked up): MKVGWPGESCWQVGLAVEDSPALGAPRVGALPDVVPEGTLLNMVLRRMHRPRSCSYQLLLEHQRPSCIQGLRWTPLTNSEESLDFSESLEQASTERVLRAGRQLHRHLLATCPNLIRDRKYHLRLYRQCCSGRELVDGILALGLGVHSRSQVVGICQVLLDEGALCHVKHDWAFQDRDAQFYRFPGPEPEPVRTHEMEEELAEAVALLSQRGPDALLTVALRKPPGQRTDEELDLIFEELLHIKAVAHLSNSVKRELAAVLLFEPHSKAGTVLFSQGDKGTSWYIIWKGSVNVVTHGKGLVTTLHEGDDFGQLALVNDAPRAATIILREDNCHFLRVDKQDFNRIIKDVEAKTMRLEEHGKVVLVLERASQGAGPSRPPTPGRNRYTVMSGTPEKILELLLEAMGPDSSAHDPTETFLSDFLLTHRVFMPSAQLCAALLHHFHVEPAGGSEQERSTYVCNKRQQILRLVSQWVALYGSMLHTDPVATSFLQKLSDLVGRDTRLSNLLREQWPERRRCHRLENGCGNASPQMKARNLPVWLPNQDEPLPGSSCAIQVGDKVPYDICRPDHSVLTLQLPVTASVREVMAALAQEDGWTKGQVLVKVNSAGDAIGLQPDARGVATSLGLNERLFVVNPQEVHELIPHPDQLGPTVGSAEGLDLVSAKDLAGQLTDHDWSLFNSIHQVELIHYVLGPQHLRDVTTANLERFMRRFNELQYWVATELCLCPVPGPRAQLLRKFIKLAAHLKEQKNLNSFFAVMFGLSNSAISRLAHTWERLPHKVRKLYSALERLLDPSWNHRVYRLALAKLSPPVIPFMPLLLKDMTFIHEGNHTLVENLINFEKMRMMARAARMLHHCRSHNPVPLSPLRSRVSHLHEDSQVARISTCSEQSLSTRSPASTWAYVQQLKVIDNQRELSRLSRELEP
Glucocorticoid receptor (Homo sapiens), sequence (P04150 whole entry, looked up, the tested form may be a part): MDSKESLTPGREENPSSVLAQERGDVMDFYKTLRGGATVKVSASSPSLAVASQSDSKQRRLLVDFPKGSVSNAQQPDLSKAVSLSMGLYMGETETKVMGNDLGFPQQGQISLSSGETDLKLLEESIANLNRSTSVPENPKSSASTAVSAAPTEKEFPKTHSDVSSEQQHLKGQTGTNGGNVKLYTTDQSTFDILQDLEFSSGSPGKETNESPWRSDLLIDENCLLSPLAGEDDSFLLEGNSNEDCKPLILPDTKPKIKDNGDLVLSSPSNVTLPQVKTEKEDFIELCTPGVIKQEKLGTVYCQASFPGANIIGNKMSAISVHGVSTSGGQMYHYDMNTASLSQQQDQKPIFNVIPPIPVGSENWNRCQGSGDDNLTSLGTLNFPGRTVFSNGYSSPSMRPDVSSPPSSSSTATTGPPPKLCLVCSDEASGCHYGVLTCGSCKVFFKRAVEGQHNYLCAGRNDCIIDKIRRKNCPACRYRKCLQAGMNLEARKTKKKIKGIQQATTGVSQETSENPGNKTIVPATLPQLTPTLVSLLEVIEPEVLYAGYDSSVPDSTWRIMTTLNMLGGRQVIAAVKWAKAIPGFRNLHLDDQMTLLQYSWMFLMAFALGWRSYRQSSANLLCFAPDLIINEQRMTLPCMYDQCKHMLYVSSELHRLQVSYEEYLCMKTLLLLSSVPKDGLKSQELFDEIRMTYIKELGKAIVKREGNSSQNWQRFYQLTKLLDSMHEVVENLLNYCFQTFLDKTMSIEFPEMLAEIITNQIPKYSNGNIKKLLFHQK
Rap guanine nucleotide exchange factor 4 (Homo sapiens), sequence (Q8WZA2 whole entry, looked up): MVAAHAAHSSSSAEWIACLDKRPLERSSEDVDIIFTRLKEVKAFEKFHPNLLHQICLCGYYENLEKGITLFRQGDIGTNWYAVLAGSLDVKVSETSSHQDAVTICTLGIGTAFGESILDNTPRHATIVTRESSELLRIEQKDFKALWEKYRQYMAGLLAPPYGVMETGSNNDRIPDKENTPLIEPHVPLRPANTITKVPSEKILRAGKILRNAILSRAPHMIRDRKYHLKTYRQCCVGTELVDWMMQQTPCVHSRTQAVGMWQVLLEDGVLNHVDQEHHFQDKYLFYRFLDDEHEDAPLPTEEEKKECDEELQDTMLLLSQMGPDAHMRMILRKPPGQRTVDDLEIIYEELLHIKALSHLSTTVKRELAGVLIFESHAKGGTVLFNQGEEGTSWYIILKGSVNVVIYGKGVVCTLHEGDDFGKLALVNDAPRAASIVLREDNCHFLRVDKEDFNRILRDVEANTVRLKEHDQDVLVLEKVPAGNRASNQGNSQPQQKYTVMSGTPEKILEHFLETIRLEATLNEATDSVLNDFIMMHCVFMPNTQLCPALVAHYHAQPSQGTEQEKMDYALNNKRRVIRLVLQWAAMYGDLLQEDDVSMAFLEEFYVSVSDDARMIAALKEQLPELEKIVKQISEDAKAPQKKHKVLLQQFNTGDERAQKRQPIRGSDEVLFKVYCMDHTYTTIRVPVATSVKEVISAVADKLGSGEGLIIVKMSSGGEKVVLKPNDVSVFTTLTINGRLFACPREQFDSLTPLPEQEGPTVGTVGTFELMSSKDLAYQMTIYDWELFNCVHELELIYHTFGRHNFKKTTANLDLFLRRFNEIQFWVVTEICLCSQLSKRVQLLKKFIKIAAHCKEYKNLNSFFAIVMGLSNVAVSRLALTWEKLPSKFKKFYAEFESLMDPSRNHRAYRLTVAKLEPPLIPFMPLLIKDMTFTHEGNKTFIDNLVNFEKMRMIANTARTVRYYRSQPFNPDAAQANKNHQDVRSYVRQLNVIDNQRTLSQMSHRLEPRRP
Dual specificity protein kinase CLK4 (Homo sapiens), sequence (Q9HAZ1 whole entry, looked up): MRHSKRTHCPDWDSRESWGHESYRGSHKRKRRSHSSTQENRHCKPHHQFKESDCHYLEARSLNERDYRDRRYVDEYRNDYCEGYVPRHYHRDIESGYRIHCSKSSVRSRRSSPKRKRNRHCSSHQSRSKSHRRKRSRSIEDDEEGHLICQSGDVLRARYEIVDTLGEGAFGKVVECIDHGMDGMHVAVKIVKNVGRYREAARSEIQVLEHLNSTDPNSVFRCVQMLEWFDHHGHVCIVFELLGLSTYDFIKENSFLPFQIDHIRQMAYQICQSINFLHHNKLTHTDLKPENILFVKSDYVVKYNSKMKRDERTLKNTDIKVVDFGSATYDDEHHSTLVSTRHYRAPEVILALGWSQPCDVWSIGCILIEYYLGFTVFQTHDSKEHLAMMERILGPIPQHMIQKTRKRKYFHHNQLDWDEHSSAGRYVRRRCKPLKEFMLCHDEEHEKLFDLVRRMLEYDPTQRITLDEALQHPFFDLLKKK
Cytochrome P450 1A2 (Homo sapiens), sequence (P05177 whole entry, looked up): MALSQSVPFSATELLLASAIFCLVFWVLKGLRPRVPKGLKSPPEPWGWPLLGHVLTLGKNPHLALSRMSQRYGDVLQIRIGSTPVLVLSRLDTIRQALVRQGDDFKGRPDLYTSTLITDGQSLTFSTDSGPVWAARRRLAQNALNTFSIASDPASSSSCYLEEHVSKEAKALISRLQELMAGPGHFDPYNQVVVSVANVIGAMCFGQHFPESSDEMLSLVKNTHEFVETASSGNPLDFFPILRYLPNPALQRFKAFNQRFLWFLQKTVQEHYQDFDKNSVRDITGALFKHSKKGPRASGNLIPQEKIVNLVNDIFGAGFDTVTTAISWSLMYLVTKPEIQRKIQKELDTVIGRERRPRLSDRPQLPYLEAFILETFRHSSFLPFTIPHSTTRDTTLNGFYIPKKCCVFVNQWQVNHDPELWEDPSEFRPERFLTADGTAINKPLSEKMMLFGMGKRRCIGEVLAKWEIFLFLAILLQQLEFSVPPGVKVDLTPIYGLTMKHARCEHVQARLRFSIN

For `O=C(O)C[C@@H]1NC(=O)[C@H](Cc2ccccc2)NC1=O`, the Potency entry in assay [1] was “inactive”.

`CC1=C(C(N)=O)N2C(=O)[C@@H](NC(=O)Cc3ccccc3)C2SC1` (stereo partly specified): the Potency entry in [1] is “inactive”.

With `CC1CCC(C(C)[C@H]2CCC3C4CC(=O)C5C[C@@H](O)CC[C@]5(C)C4CC[C@@]32C)=NC1` (stereo partly specified), the Potency result in [1] was “inactive”.

On to `COc1c(O)cc2c(=O)oc3c(OC)c(O)cc4c(=O)oc1c2c34`, for which, in [1], the Potency entry is “inactive”.

As for `COCCn1c(=O)c(-c2cccs2)nc2cnc(N(C)C)nc21`, the Potency was > 11.4 µM (inactive) in assay [2], 2 µM (active) in [4], > 9.22 µM (inactive) in [7] and > 46 µM (inactive) in assay [8]. The results for the activity change, negative = inhibition in [3], in [5] and in assay [12] were -5.67% (inactive), 10.2% (inactive) and 3.99% (inactive), respectively. In addition, the activity, negative = inhibition in [6] is -4.44% (inactive). The call in [9] was inactive. Moreover, the Potency entry in [10], in assay [11], in assay [13], in assay [14], in assay [15] and in [1] was “inactive” each time. The Potency entry in [16] and in [17] was “inactive” each time. Also, the max response in assay [12] (setting [19]) amounted to 26.2%; in assay [12] (setting [20]), 28.7%.

`COc1ccc(-c2cnc(-c3cccnc3)o2)cc1`: the Potency entry in assay [1] was “inactive”.

`COC1=C[C@@H](C)C2CC3OC(=O)C[C@H]4C(C)=C(OC)C(=O)C([C@@]2(C)C1=O)[C@@]34C` (stereo partly specified): in assay [1], the Potency result is “inactive”.

`O=C(Oc1ccccc1)N1CCC2(CCCN(c3ccccc3)C2)CC1`: the Potency in assay [2] was > 11.4 µM (inactive); in [4], 15.8 µM (active); in [8], > 46 µM (inactive). Moreover, the activity change, negative = inhibition in [3] was 8.28% (inactive); in assay [12], -26.4% (inactive). The activity, negative = inhibition in assay [6] is 8.61% (inactive). In addition, the molecule was classed as inactive in assay [9] and in assay [18]. In addition, the Potency entry in assay [11], in [1], in [16] and in assay [17] was “inactive” throughout. For the same molecule, the max response in [12] (setting [19]) is 17%; in assay [12] (setting [20]) it was -12.6%.

As for `O=c1[nH]c(-c2ccccc2O)nc2ccccc12`, the Potency entry in assay [1] is “inactive”.

For `N=c1ccn2c(n1)OCC1C2O[C@@H](O)[C@H]1O` (stereo partly specified), the Potency entry in assay [1] is “inactive”.

With `Cc1cc2c3c(cccc3n1)C(=O)c1ccccc1-2`, the Potency result in [1] is “inactive”.

Turning to `O=C(O)C1Cc2c([nH]c3ccccc23)C(c2coc3ccccc3c2=O)N1` (stereo unspecified), the Potency result in assay [1] is “inactive”.

As for `COc1cc(O)c2c(=O)cc(C)oc2c1CC=C(C)C`, the Potency result in assay [11], in assay [1] and in [16] was “inactive” in each case. In assay [12], the activity change, negative = inhibition is 15% (inactive). In addition, the max response turned out to be 7.83% in assay [12] (setting [19]) and 11.5% in assay [12] (setting [20]). The outcome in assay [18] was inactive. In addition, the Potency in assay [17] is 22.1 µM (active).

On to `COc1ccc(C(=O)N2CCC3(CC2)CN(c2ccncc2)C3)cc1`, for which the Potency in assay [2] is > 11.4 µM (inactive); in assay [8], > 46 µM (inactive). Further, the values for the activity change, negative = inhibition in assay [3], in assay [5] and in assay [12] were 4.67% (inactive), -16% (inactive) and -1.18% (inactive), respectively. In addition, the Potency result in [4], in assay [10], in assay [11], in assay [1], in assay [16] and in assay [17] was “inactive” throughout. Besides, the activity, negative = inhibition in assay [6] is 5.81% (inactive). Besides, the max response in assay [12] (setting [19]) was -4.69%; in assay [12] (setting [20]), -4.19%. Moreover, the outcome in [18] was inactive.
